Measured values from article PMC7862700, “An all-to-all approach to the identification of sequence-specific readers for epigenetic DNA modifications on cytosine”.

What was measured:
Experiment in all cases: DAPPL (digital affinity profiling via proximity ligation, sequencing); 10 mM Tris-HCl pH 7.5, 50 mM NaCl, 1 mM DTT, 4% glycerol, room temperature, 30 min; GST-TFs on glutathione beads, 16-mer random dsDNA library, 0.1% formaldehyde crosslink after washing; high values mean tight binding
FLI1 = biological target: T1, FLI1 (Homo sapiens, UniProt Q01543 1-452); settings: protein: recombinant; tags: N-terminal GST; dsDNA, one strand shown
T1 sequence: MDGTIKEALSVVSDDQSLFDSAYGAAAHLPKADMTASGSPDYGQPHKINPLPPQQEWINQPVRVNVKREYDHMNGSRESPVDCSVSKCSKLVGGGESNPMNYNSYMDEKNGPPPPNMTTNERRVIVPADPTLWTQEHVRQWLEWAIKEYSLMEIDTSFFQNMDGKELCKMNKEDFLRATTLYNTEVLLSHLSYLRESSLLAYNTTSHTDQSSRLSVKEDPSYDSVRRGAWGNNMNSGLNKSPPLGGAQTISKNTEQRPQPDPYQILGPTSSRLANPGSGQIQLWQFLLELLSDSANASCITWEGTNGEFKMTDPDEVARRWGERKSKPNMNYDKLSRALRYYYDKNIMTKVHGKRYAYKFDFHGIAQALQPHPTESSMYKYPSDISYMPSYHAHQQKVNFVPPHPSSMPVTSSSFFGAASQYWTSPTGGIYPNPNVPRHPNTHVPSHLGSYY
Procedure, shortened: (§1)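 Pools of DNA-barcoded human transcription factors, expressed in yeast as GST fusions on glutathione beads and combined with a tag-only sample, were incubated with 200 nmole of a 16-mer random double-stranded DNA library. Incubation took 30 min at room temperature in Tris/NaCl/DTT/glycerol buffer and was followed by washing, 0.1% formaldehyde crosslinking, proximity ligation (BsaI/T4 ligase, 1 h, 37 °C), PCR amplification and sequencing on an Illumina NextSeq500. Binding signal is the ratio of a hexamer's read frequency for a factor to its frequency for the tag-only sample.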

ELK1 = biological target: T2, ELK1 (Homo sapiens, UniProt P19419 1-428); settings: protein: recombinant; tags: N-terminal GST; dsDNA, one strand shown
T2 sequence: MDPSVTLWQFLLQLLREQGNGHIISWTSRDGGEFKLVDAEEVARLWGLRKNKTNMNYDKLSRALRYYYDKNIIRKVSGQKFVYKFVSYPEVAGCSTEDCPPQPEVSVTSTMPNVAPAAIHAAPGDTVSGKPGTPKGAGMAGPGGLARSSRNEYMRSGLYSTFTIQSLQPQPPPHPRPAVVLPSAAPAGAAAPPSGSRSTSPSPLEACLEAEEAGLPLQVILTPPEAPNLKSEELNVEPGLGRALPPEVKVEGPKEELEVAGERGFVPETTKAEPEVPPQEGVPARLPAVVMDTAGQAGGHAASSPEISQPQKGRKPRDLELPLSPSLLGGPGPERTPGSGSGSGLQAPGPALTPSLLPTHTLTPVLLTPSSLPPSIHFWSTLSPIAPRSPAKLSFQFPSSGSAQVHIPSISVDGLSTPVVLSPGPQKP
Procedure, shortened: as §1

GABPA = biological target: T3, GABPA (Homo sapiens, UniProt Q06546 1-454); settings: protein: recombinant; tags: N-terminal GST; dsDNA, one strand shown
T3 sequence: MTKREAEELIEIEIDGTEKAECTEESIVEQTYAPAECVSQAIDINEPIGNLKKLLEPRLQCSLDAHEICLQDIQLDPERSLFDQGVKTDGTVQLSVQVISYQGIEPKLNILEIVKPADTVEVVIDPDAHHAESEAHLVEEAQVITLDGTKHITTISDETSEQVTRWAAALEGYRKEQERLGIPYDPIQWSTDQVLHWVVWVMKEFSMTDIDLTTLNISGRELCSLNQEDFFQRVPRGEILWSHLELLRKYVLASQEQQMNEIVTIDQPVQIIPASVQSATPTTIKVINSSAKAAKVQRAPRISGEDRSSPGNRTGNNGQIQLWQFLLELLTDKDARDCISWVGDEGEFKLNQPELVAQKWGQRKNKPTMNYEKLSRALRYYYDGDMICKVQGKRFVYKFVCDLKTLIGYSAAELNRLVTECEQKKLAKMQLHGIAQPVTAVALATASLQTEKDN
Procedure, shortened: as §1

ERG = biological target: T4, ERG (Homo sapiens, UniProt P11308 1-479); settings: protein: recombinant; tags: N-terminal GST; dsDNA, one strand shown
T4 sequence: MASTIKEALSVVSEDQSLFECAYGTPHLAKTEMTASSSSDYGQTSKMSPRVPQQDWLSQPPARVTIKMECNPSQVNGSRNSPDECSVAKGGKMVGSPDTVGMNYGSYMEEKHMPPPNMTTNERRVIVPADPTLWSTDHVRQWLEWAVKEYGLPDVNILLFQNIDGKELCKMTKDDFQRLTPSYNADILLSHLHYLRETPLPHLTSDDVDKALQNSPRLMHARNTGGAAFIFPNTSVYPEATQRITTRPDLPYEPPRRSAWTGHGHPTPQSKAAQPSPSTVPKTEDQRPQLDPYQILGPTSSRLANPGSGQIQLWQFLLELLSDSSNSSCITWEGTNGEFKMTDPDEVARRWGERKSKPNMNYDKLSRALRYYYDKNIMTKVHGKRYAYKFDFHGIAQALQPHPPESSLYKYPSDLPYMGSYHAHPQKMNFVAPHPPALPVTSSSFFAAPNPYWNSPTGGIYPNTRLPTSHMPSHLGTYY
Procedure, shortened: as §1

ELF1 = ELF1 (Homo sapiens, UniProt P32519 1-619); settings: protein: recombinant; tags: N-terminal GST; dsDNA, one strand shown
ELF1, sequence (P32519 whole entry): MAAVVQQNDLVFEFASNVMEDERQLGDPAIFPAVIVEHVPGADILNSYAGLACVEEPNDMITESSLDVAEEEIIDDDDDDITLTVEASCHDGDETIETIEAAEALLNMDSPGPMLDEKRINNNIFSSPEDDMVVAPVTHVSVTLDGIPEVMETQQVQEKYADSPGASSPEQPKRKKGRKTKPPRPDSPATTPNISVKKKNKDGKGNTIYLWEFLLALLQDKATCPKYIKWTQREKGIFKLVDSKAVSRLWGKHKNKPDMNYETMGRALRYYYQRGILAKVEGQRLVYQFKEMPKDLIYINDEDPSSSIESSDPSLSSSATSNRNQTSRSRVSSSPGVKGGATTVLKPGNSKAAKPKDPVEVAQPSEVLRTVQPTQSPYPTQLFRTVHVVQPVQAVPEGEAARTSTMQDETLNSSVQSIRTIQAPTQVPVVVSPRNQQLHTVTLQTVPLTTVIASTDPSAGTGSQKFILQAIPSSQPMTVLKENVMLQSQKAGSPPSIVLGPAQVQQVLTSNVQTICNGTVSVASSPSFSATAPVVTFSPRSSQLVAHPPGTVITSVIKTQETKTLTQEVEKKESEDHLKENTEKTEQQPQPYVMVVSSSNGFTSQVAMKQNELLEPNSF
Procedure, shortened: as §1

EHF = biological target: T5, EHF (Homo sapiens, UniProt Q9NZC4 1-300); settings: protein: recombinant; tags: N-terminal GST; dsDNA, one strand shown
T5 sequence: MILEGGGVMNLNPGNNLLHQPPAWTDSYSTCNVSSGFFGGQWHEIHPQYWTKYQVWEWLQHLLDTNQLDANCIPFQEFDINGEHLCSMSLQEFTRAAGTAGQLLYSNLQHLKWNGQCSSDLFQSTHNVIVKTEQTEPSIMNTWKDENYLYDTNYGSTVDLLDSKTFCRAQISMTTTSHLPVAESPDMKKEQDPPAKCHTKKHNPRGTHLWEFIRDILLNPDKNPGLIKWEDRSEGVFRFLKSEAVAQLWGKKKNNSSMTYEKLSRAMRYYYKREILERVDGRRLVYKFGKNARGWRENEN
Procedure, shortened: as §1

SPI1 = SPI1 (Homo sapiens, UniProt P17947 1-270); settings: protein: recombinant; tags: N-terminal GST; dsDNA, one strand shown
Procedure, shortened: as §1

SPIB = SPIB (Homo sapiens, UniProt Q01892 1-262); settings: protein: recombinant; tags: N-terminal GST; dsDNA, one strand shown
SPIB, sequence (Q01892 whole entry): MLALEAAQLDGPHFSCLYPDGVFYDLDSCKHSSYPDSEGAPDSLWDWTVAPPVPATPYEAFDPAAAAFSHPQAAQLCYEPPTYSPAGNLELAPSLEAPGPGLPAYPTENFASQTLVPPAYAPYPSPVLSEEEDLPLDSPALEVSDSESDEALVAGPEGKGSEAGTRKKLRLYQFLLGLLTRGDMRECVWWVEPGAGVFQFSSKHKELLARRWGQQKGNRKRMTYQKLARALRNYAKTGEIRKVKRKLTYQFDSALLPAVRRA
Procedure, shortened: as §1

ELK3 = biological target: T6, ELK3 (Homo sapiens, UniProt P41970 1-407); settings: protein: recombinant; tags: N-terminal GST; dsDNA, one strand shown
T6 sequence: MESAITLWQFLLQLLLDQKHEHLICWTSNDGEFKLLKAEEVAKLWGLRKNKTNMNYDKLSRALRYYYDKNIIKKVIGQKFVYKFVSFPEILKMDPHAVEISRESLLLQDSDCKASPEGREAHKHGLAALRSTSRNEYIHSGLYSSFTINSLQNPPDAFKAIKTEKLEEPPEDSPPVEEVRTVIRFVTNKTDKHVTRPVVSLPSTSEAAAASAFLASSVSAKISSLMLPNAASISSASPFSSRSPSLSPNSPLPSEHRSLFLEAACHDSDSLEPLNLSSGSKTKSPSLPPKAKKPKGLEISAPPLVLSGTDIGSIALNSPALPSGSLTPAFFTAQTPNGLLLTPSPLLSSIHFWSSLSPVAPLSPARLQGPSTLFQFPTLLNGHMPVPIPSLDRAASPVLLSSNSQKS
Procedure, shortened: as §1

FEV = biological target: T7, FEV (Homo sapiens, UniProt Q99581 1-238); settings: protein: recombinant; tags: N-terminal GST; dsDNA, one strand shown
T7 sequence: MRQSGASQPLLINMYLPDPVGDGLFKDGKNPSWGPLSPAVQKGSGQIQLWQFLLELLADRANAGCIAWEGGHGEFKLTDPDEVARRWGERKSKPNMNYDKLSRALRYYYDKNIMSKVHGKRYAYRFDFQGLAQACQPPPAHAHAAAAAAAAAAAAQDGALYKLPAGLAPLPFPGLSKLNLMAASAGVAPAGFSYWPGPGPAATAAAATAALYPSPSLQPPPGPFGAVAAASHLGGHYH
Procedure, shortened: as §1

ETV5 = ETV5 (Homo sapiens, UniProt P41161 1-510); settings: protein: recombinant; tags: N-terminal GST; dsDNA, one strand shown
ETV5, sequence (P41161 whole entry): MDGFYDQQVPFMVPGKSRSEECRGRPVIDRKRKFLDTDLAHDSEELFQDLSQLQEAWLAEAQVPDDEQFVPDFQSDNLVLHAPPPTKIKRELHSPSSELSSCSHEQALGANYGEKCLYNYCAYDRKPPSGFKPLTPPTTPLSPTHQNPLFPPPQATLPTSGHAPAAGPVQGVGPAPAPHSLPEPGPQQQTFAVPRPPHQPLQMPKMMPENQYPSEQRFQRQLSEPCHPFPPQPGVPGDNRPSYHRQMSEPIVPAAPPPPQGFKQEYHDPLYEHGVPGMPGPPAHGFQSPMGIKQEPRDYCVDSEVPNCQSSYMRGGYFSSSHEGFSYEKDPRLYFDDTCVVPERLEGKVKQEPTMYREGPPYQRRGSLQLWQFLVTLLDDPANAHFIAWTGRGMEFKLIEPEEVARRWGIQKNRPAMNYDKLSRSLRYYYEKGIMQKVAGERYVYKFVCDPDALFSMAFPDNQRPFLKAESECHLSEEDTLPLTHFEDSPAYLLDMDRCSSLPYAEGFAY
Procedure, shortened: as §1

HSF1 = HSF1 (Homo sapiens, UniProt Q00613 1-529); settings: protein: recombinant; tags: N-terminal GST; chain copies: 3; dsDNA, one strand shown
HSF1, sequence (Q00613 whole entry): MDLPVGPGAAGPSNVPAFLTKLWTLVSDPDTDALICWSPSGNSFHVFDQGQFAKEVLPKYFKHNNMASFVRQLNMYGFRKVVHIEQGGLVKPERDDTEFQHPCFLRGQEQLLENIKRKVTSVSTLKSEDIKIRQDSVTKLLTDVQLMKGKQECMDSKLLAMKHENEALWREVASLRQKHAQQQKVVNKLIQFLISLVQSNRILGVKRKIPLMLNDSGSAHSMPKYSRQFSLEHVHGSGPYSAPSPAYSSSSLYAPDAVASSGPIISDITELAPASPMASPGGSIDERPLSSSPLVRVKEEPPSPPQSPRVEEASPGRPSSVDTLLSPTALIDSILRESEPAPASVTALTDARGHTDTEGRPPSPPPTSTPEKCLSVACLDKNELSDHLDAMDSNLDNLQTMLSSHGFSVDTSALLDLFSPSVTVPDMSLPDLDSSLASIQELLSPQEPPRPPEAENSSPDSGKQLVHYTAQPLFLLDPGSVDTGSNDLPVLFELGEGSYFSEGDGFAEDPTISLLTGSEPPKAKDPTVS
Procedure, shortened: as §1

SPIC = biological target: T8, SPIC (Homo sapiens, UniProt Q8N5J4 1-248); settings: protein: recombinant; tags: N-terminal GST; dsDNA, one strand shown
T8 sequence: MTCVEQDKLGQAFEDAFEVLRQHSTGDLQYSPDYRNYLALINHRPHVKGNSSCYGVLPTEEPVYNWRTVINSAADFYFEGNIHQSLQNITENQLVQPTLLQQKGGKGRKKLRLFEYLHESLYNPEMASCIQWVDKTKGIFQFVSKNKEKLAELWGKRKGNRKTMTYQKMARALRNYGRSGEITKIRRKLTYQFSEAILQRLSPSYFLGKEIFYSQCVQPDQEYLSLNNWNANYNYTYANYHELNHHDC
Procedure, shortened: as §1

ELF4 = ELF4 (Homo sapiens, UniProt Q99607 1-663); settings: protein: recombinant; tags: N-terminal GST; dsDNA, one strand shown
ELF4, sequence (Q99607 whole entry): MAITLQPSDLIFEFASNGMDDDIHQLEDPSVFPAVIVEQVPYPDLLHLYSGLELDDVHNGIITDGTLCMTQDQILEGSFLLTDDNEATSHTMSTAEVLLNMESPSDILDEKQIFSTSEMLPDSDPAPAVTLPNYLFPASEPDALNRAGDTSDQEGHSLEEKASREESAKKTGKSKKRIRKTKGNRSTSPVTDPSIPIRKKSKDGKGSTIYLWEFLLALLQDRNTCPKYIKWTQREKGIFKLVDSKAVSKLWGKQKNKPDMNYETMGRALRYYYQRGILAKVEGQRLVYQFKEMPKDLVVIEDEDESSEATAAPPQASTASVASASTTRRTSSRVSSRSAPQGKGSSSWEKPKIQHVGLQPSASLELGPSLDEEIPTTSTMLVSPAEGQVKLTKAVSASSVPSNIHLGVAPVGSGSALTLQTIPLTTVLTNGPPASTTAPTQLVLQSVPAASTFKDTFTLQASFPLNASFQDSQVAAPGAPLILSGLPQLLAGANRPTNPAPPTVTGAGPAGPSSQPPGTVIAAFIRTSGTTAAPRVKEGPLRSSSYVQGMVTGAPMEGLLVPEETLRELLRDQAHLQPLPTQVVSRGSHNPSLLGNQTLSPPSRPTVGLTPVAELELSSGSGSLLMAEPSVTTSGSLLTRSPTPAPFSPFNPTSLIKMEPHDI
Procedure, shortened: as §1

ELK4 = biological target: T9, ELK4 (Homo sapiens, UniProt P28324-2 1-405); settings: protein: recombinant; tags: N-terminal GST; dsDNA, one strand shown
T9 sequence: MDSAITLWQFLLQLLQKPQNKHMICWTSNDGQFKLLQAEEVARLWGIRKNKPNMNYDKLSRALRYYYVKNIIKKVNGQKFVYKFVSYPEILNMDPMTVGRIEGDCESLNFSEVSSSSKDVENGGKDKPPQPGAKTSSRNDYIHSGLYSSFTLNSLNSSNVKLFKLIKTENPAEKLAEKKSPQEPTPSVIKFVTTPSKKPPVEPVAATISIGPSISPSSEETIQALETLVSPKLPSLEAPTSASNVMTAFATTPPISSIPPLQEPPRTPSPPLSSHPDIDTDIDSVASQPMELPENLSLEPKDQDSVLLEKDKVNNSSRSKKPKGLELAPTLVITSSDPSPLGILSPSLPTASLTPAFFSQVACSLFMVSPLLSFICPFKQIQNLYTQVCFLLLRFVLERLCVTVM
Procedure, shortened: as §1

ETV2 = biological target: T10, ETV2 (Homo sapiens, UniProt O00321 1-342); settings: protein: recombinant; tags: N-terminal GST; dsDNA, one strand shown
T10 sequence: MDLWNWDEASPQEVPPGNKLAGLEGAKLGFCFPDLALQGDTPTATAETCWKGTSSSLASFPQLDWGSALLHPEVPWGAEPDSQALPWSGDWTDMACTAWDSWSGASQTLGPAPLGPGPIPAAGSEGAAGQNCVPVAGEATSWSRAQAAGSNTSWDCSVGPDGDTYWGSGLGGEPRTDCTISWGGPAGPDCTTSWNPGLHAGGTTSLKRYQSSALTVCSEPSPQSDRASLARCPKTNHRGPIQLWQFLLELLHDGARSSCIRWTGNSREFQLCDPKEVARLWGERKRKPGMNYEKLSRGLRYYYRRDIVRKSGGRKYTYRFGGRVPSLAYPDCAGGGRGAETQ
Procedure, shortened: as §1

ELF3 = biological target: T11, ELF3 (Homo sapiens, UniProt P78545 1-371); settings: protein: recombinant; tags: N-terminal GST; dsDNA, one strand shown
T11 sequence: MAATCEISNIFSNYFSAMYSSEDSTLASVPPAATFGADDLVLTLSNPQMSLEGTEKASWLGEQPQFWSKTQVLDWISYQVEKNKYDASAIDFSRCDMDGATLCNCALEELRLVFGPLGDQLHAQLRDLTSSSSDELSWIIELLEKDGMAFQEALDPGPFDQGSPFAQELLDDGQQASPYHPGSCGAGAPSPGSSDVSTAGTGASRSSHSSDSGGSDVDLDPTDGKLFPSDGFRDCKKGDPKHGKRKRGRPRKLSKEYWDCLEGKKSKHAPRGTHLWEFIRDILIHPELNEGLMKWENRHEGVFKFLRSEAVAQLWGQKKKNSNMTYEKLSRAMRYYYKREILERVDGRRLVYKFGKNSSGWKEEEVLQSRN
Procedure, shortened: as §1

CRX = CRX (Homo sapiens, UniProt O43186 1-299); settings: protein: recombinant; tags: N-terminal GST; dsDNA, one strand shown
CRX, sequence (O43186 whole entry): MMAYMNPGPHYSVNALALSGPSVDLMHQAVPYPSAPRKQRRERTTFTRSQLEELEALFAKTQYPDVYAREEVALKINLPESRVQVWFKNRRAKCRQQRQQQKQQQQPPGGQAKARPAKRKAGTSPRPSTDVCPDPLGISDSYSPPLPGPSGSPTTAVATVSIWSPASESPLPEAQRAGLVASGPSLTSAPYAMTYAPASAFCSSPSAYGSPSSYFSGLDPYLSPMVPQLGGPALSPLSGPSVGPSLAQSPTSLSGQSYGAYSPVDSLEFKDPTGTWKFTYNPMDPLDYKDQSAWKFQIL
Procedure, shortened: as §1

ETV1 = ETV1 (Homo sapiens, UniProt P50549 1-477); settings: protein: recombinant; tags: N-terminal GST; dsDNA, one strand shown
ETV1, sequence (P50549 whole entry): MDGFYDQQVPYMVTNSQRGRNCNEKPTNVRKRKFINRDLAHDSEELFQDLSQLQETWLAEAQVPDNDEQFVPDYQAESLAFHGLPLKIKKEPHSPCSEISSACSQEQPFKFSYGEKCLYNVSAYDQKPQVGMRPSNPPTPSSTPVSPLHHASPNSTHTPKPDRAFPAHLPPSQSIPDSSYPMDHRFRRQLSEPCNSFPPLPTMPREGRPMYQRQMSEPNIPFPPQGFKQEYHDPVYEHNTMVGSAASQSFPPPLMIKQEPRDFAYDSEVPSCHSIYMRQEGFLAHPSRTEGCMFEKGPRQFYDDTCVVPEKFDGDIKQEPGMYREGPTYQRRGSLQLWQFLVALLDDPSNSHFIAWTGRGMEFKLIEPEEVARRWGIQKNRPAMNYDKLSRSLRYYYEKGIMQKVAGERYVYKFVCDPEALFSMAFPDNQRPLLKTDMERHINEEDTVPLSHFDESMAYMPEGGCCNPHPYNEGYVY
Procedure, shortened: as §1

## CTCCCG
FLI1
  binding signal: 1.61 fold enrichment (6-mer frequency, TF over GST control)
ELK1
  binding signal: 1.56 fold enrichment (6-mer frequency, TF over GST control)
GABPA
  binding signal: 1.62 fold enrichment (6-mer frequency, TF over GST control)
ERG
  binding signal: 1.54 fold enrichment (6-mer frequency, TF over GST control)
ELF1
  binding signal: 1.57 fold enrichment (6-mer frequency, TF over GST control)
EHF
  binding signal: 1.75 fold enrichment (6-mer frequency, TF over GST control)
SPI1
  binding signal: 1.45 fold enrichment (6-mer frequency, TF over GST control)
SPIB
  binding signal: 1.62 fold enrichment (6-mer frequency, TF over GST control)
ELK3
  binding signal: 1.58 fold enrichment (6-mer frequency, TF over GST control)
FEV
  binding signal: 1.61 fold enrichment (6-mer frequency, TF over GST control)
ETV5
  binding signal: 1.59 fold enrichment (6-mer frequency, TF over GST control)
HSF1
  binding signal: 1.5 fold enrichment (6-mer frequency, TF over GST control)
SPIC
  binding signal: 1.77 fold enrichment (6-mer frequency, TF over GST control)
ELF4
  binding signal: 1.68 fold enrichment (6-mer frequency, TF over GST control)
ELK4
  binding signal: 1.46 fold enrichment (6-mer frequency, TF over GST control)
ETV2
  binding signal: 1.25 fold enrichment (6-mer frequency, TF over GST control)
ELF3
  binding signal: 1.69 fold enrichment (6-mer frequency, TF over GST control)
CRX
  binding signal: 1.27 fold enrichment (6-mer frequency, TF over GST control)
ETV1
  binding signal: 1.5 fold enrichment (6-mer frequency, TF over GST control)
